# Experimental data taken from ChEMBL document CHEMBL1961873, “Compounds: GSK PKIS; Assays: Nanosyn kinase panel” (2012).
# Assays:
# [1] = system: Proto-oncogene tyrosine-protein kinase receptor Ret (Homo sapiens), P07949 [Y791F]; settings: at 1 µM
# [2] = target: Macrophage-stimulating protein receptor (Homo sapiens) (UniProt Q04912); settings: at 0.1 µM
# [3] = target: Macrophage-stimulating protein receptor (Homo sapiens) (UniProt Q04912); settings: at 1 µM
# [4] = target: Proto-oncogene tyrosine-protein kinase ROS (Homo sapiens) (UniProt P08922); settings: at 0.1 µM
# [5] = target: Proto-oncogene tyrosine-protein kinase ROS (Homo sapiens) (UniProt P08922); settings: at 1 µM
# [6] = target: Proto-oncogene tyrosine-protein kinase Src (Homo sapiens) (UniProt P12931); settings: at 0.1 µM
# Chain of Proto-oncogene tyrosine-protein kinase Src (Homo sapiens) (P12931 2-536 limits assumed): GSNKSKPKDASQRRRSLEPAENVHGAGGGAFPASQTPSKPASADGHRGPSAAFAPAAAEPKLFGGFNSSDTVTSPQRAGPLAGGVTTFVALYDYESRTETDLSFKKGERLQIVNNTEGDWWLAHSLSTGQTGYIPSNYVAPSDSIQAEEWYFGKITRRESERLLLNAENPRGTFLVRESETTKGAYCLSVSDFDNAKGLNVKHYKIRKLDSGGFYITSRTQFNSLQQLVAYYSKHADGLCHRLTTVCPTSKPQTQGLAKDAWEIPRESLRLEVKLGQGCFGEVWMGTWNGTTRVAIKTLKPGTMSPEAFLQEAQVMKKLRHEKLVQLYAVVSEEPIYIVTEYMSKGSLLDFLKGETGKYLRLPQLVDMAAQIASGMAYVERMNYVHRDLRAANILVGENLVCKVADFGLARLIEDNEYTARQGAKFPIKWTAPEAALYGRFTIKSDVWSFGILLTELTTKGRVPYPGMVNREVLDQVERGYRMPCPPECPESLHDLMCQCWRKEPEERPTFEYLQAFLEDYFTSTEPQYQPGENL
# [7] = target: Proto-oncogene tyrosine-protein kinase Src (Homo sapiens) (UniProt P12931); settings: at 1 µM
# [8] = target: Tyrosine-protein kinase Srms (Homo sapiens) (UniProt Q9H3Y6); settings: at 0.1 µM
# [9] = target: Tyrosine-protein kinase Srms (Homo sapiens) (UniProt Q9H3Y6); settings: at 1 µM
# [10] = target: Tyrosine-protein kinase SYK (Homo sapiens) (UniProt P43405); settings: at 0.1 µM
# [11] = target: Tyrosine-protein kinase SYK (Homo sapiens) (UniProt P43405); settings: at 1 µM
# [12] = target: T1, Tyrosine-protein kinase Tec (Homo sapiens) (UniProt P42680); settings: at 0.1 µM
# T1 sequence (whole entry): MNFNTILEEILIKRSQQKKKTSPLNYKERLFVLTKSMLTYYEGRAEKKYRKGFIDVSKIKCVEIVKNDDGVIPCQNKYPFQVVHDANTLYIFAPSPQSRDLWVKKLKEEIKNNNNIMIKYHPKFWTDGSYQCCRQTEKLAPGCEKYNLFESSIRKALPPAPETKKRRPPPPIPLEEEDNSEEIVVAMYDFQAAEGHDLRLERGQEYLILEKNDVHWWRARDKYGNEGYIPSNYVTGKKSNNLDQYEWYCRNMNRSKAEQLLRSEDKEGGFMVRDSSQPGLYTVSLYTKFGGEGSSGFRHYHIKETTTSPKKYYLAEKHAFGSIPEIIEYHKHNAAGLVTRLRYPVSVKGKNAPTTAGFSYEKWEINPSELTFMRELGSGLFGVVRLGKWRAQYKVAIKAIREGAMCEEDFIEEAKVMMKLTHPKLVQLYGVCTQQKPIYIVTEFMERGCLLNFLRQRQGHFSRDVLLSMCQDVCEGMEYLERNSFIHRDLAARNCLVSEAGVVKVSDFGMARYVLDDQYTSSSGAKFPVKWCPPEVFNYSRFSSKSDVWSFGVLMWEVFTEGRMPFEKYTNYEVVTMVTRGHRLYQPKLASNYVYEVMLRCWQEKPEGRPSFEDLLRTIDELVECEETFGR
# [13] = target: T1, Tyrosine-protein kinase Tec (Homo sapiens); settings: at 1 µM
# [14] = target: Angiopoietin-1 receptor (Homo sapiens) (UniProt Q02763); settings: at 0.1 µM
# Chain of Angiopoietin-1 receptor (Homo sapiens) (Q02763 whole entry): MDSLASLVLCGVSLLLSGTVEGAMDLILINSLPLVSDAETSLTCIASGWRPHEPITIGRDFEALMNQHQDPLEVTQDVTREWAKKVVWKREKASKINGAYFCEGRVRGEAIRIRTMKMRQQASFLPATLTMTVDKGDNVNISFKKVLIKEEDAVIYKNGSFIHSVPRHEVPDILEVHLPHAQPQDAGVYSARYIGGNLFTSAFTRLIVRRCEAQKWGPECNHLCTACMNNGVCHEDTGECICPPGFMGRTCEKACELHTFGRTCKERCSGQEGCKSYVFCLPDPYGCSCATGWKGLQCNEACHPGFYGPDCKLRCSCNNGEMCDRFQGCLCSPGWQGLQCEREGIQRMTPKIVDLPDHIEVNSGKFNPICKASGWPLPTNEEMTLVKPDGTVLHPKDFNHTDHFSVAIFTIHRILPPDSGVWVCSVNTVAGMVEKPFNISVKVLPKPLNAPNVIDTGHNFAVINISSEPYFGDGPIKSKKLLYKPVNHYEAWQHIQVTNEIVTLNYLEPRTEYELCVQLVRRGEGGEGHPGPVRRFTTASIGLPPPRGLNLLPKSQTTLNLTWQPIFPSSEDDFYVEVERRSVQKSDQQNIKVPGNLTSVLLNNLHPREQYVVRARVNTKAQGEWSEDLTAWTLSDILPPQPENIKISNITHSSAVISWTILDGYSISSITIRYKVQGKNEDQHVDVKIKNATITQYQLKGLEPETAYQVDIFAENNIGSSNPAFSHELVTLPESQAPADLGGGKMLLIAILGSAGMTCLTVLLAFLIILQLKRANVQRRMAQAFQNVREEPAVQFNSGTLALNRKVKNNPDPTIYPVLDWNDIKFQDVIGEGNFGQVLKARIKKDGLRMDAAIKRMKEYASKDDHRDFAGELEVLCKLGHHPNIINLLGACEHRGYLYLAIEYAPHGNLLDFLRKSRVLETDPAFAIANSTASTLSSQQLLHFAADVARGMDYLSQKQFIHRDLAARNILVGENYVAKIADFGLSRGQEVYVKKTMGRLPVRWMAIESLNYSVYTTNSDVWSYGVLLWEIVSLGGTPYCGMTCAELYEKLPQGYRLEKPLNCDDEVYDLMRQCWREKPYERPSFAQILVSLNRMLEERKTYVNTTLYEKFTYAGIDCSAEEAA
# [15] = target: Angiopoietin-1 receptor (Homo sapiens) (UniProt Q02763); settings: at 1 µM
# [16] = target: T2, Non-receptor tyrosine-protein kinase TNK1 (Homo sapiens) (UniProt Q13470); settings: at 0.1 µM
# T2 sequence (whole entry): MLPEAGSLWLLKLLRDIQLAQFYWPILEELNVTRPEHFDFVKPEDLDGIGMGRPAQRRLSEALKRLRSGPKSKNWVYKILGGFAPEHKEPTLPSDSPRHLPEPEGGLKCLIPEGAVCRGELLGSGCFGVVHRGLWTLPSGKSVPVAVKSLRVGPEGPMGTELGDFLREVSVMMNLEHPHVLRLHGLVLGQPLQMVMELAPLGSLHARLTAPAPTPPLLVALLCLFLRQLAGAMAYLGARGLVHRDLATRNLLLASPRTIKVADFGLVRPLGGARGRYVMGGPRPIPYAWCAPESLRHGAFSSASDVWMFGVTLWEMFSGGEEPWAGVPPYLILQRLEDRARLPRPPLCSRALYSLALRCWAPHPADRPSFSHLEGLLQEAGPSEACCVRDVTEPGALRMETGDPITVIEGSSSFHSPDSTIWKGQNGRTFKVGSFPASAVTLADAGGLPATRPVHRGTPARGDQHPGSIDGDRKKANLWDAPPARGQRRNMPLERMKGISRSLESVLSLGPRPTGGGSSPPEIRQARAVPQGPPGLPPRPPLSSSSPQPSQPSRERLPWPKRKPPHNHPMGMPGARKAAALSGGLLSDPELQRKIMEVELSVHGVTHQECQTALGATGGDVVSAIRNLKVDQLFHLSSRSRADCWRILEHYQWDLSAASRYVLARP
# [17] = target: T2, Non-receptor tyrosine-protein kinase TNK1 (Homo sapiens); settings: at 1 µM
# [18] = target: Activated CDC42 kinase 1 (Homo sapiens) (UniProt Q07912); settings: at 0.1 µM
# [19] = target: Activated CDC42 kinase 1 (Homo sapiens) (UniProt Q07912); settings: at 1 µM
# [20] = target: High affinity nerve growth factor receptor (Homo sapiens) (UniProt P04629); settings: at 0.1 µM;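 also: each value is a mean of replicate percent inhibition readings against TRKA kinase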
# Chain of High affinity nerve growth factor receptor (Homo sapiens) (P04629 33-796 limits assumed): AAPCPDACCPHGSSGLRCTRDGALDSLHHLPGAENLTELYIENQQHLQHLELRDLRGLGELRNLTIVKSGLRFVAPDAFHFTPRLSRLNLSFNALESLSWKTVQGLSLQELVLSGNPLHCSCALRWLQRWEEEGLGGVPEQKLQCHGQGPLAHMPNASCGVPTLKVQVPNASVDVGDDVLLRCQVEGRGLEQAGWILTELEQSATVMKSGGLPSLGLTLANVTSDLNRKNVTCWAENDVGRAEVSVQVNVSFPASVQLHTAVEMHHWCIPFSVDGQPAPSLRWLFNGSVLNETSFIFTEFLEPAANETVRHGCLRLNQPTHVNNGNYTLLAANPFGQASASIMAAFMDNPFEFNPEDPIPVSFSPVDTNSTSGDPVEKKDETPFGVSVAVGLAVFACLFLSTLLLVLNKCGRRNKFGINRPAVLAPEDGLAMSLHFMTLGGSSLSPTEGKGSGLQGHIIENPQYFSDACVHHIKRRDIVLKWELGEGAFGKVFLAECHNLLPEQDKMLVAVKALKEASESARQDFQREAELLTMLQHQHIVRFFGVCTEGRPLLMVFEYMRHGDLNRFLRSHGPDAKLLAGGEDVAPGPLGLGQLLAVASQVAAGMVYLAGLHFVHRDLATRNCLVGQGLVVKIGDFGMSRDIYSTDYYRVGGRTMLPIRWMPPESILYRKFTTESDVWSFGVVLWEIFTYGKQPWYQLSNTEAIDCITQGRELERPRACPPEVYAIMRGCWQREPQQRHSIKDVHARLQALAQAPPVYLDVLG
# Chain of Macrophage-stimulating protein receptor (Homo sapiens) (Q04912 25-304 limits assumed): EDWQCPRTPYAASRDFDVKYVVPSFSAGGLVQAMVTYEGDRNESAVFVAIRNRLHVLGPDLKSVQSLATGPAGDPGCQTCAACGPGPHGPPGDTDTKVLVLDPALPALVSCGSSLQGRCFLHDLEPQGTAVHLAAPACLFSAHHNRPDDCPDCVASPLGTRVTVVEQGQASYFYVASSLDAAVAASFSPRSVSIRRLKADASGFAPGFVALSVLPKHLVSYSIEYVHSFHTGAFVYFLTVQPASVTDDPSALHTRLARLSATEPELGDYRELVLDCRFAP
# Chain of Macrophage-stimulating protein receptor (Homo sapiens) (Q04912 310-1400 limits assumed): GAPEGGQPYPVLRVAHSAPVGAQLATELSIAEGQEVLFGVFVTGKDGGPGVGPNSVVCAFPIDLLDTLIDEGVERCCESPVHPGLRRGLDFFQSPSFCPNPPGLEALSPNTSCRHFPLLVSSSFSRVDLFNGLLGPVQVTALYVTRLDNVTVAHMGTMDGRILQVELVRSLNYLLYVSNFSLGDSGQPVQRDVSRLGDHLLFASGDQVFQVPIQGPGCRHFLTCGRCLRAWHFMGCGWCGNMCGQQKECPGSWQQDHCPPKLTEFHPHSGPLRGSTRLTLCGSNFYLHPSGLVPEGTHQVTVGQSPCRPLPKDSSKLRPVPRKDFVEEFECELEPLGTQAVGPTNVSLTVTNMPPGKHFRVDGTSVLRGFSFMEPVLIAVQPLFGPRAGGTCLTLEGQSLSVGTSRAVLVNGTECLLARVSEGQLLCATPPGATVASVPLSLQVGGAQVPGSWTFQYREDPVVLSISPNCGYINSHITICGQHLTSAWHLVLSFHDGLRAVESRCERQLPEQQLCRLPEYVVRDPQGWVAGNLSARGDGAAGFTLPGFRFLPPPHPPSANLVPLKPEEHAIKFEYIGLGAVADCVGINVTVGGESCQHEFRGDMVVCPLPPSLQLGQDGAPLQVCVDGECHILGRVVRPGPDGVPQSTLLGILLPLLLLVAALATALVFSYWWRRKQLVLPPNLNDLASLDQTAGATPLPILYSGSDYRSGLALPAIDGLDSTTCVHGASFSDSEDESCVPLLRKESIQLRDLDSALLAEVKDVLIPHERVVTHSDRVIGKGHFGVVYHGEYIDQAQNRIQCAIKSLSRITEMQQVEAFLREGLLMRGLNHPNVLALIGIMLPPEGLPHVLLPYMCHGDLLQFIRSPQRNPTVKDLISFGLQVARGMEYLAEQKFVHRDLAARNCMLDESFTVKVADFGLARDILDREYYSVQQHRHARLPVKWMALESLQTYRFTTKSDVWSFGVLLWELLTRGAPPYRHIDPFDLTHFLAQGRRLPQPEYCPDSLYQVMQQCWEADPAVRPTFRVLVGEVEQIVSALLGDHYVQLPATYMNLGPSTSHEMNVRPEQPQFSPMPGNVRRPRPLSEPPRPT
# Chain of Proto-oncogene tyrosine-protein kinase receptor Ret (Homo sapiens), P07949 [Y791F] (P07949 whole entry Y791F): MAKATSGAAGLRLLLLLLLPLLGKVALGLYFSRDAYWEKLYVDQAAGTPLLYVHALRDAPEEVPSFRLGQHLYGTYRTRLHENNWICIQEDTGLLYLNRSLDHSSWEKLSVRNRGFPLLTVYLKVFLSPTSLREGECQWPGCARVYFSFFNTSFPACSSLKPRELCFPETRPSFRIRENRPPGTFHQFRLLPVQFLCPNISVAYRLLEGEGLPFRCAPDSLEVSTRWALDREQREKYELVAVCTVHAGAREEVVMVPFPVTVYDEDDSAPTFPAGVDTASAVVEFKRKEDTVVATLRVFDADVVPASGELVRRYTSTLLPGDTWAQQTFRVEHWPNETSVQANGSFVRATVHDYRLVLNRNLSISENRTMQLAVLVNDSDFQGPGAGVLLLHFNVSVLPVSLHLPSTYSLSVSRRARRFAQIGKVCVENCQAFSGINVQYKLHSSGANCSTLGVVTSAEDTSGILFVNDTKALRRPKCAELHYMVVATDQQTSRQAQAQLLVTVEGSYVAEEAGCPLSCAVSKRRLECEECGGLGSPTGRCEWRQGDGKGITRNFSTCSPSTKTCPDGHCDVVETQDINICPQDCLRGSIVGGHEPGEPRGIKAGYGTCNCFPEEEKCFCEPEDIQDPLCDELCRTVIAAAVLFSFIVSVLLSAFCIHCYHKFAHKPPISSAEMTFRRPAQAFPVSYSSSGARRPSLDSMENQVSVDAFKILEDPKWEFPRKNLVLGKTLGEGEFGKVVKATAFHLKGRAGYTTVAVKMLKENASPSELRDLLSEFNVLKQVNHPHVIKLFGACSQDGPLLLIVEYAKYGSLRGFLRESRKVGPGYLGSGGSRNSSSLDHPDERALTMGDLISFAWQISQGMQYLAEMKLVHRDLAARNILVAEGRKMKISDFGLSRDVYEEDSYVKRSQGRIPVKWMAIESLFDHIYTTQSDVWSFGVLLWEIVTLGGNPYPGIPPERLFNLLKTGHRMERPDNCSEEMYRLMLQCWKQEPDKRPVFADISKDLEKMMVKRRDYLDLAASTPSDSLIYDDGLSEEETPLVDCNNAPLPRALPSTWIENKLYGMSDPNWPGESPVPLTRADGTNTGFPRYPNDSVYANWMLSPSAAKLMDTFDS
Compound,inhibition [1] [%],inhibition [2] [%],inhibition [3] [%],inhibition [4] [%],inhibition [5] [%],inhibition [6] [%],inhibition [7] [%],inhibition [8] [%],inhibition [9] [%],inhibition [10] [%],inhibition [11] [%],inhibition [12] [%],inhibition [13] [%],inhibition [14] [%],inhibition [15] [%],inhibition [16] [%],inhibition [17] [%],inhibition [18] [%],inhibition [19] [%],inhibition [20] [%]
c1ccc(-c2nc3n(c2-c2ccc4c(c2)OCO4)CCC3)nc1,1.82,0.69,1.59,4.52,4.91,-7.85,2.73,-0.53,-1.55,-1.33,2.09,1.69,0.69,-0.12,1.12,0.76,0.08,0.05,0.93,1.9
NS(=O)(=O)c1ccc(N/N=C2\C(=O)Nc3ccc4ncccc4c32)cc1,77.7,2.25,13.3,8.1,35.3,19.3,71.1,-0.11,3.96,-9.38,22.4,8.53,38.3,5.02,11.5,14.6,56.8,1.85,8.38,6.88
CC(=O)NCc1cccc(C#Cc2cncnc2Nc2ccc(OCc3cccc(F)c3)c(Cl)c2)c1,3.42,5.44,5.62,3.92,4.54,0.53,2.01,0.33,-1.05,-2.37,2.55,0.58,0.89,0.95,4.38,-1.56,-1.3,-0.45,-0.03,1.25
Nc1ncc(-c2cccc(S(N)(=O)=O)c2)c2scc(-c3ccc(F)c(Cl)c3)c12,50.2,1.48,15.8,-0.54,6.78,19.6,57.1,-1.03,6.75,0.28,-4.44,25.8,75.2,2.99,11.1,6.81,36,5.03,36.6,1.33
Nc1nc(-c2cccc(Cl)c2)c(-c2ccc3ncccc3n2)s1,15.2,4.75,10.5,6.74,11.4,4.18,13.6,-1.79,-1.08,-2.15,-0.99,5.56,5.26,4.2,5.76,3.08,11.5,3.52,2.83,2.32
Cc1ccc2c(-c3ccnc(Nc4ccccc4)n3)c(-c3ccc(F)cc3)nn2n1,50.7,0.11,3.58,2.77,5.97,15.3,63.2,1.58,9.73,-2.66,-4.62,10.6,38.1,3.44,17.5,3.52,14.2,1.74,7.9,9
CCn1c(-c2nonc2N)nc2cnc(Oc3cccc(NC(=O)c4ccc(N(C)C)cc4)c3)cc21,1.39,1.95,1.27,2.49,3.39,3.64,1.89,-0.5,6.2,-1.42,0.64,3.07,2.35,2.52,4.62,6.05,6.93,0.85,0.38,1.37
CCCN1CCC(c2ccc(Nc3nc(Nc4cc(F)ccc4C(N)=O)c4cc[nH]c4n3)c(OC)c2)CC1,35.8,8.19,8.86,60.7,81.3,-0.59,15.3,1.02,14.8,-9.2,73.4,2.15,7.76,2.84,4.59,46.4,92.8,5.57,44.3,1.74
c1ccc(COc2ccc(Nc3ncnc4ccc(-c5ccco5)cc34)cc2)cc1,1.21,4.01,7.76,2.59,3.28,0.54,1.64,0.68,0.99,-0.45,-0.46,1.31,3.25,2.64,3.4,1.53,5.09,-0.27,0.03,-2.34
CCc1nn2ncccc2c1-c1ccnc(NC2CC2)n1,6.92,6.26,6.01,4.86,5.32,6.38,7.08,1.77,1.02,0.63,2.4,3.41,4.89,4.14,6.65,1.41,5.48,1.22,2.89,0.51
COc1cccc(-c2c[nH]c3c(N/N=C/c4ccncc4)ncnc23)c1,39.7,9.37,42.4,4.61,14.4,29.8,77.3,1.92,11.8,-4.09,4.79,3.87,16.5,4.98,27.5,10,41.7,1.63,15.3,6.49
Fc1ccc(-c2nn3ccccc3c2-c2ccncc2)cc1,7.11,3.62,3.94,1.35,3.41,-0.8,5,-1.74,0.28,2.26,0.32,1.22,2.64,3.2,4.76,-0.64,0.91,0.16,0.87,2.3
COc1cc(N2CCN(C(C)C)CC2)ccc1Nc1nc(Nc2ccc(F)cc2C(N)=O)c2cc[nH]c2n1,16.6,0.61,-0.44,51.8,81.8,6.34,10.4,1.36,7.98,0.19,35.9,6.32,3.59,4.35,3.7,34.7,74.1,10.8,61.7,-1.19
